Compound activity from PubChem BioAssay.
TAG inh: triacylglycerol accumulation inhibition; H9c2 cells, Nile Red lipid (TAG) fluorescence; cells loaded with 200 µM oleic acid; inhibition, % at 12.5 µM; hit rate 0.66% among 230,000; AID 651582;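 active = pattern-corrected inhibition of lipid staining of at least 50% with the nuclear-stain viability signal not falling by more than 50%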;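 also: 0% = DMSO wells and 100% = triacsin C control wells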
Cardio protect: protects H9c2 cardiomyocytes from peroxide injury | H2O2 injury protection, ATPLite, 2 h | protection from H2O2 cell death, % at 20 µM | hit rate 0.63% among 360,000 | AID 588492;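 active = compounds giving at least 50% protection of heart cells from peroxide-induced death in the single-dose screen, raw or plate-pattern-corrected value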;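 also: 0% = DMSO wells with peroxide and 100% = DMSO wells without peroxide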
m-calpain inh: inhibitors of pig calpain II | purified calpain II, fluorogenic peptide substrate, 30 min | inhibition, % at 16 µM | hit rate 0.37% among 220,000 | AID 1236;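 active = inhibition above about 50%, limit read from the data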
aDG glyco act: increases alpha dystroglycan glycosylation; hit rate 0.22% among 360,000; Pro5-aDG cells, alpha-DG glycosylation AlphaScreen (IIH6); 0% Pro5, 100% B10-LARGE cell signal; activation, % at 10 µM; AID 624168;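 active = activation of at least 8% versus controls, or a plate z-score of at least 8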;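 also: Pro5 are CHO cells carrying HIG-tagged alpha-DG that lacks glycosylation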
FAS-TE inh: inhibitors of human fatty acid synthase thioesterase domain | P49327 | recombinant FAS-TE, OMFH fluorogenic substrate, fluorescence endpoint | inhibition, % at 15 µM | hit rate 0.67% among 360,000;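 active = compounds whose normalised, plate-corrected inhibition of enzyme fluorescence in the single-dose primary screen is 50% or more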;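 also: 0% = DMSO with enzyme and 100% = substrate without enzyme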
beta cell repl: inducers of beta-cell replication in MIN6 cells; MIN6 cells proliferation, ATPlite luminescence, 48 h; cells starved in 0.2% serum; 100% = growth in 10% serum; proliferation, % at 10 µM; AID 2380; hit rate 0.29% among 330,000;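 active = compounds whose signal lies at least 3.5 SD above the mean of all wells on their plate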;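 also: 0% = DMSO-treated cells in low-serum medium and 100% = 10% serum control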
FAS-TE inh conf: FAS thioesterase (human) inhibition, confirmation; shares compounds with FAS-TE inh; recombinant FAS-TE, OMFH fluorogenic substrate, fluorescence; inhibition, % at 15 µM; hit rate 45% among 2,300; AID 624325;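 active = compounds inhibiting the enzyme by at least 50% at 15 µM in any one of the replicates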;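 also: 0% = enzyme with DMSO only and 100% = wells lacking enzyme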
* = called active by the depositor; / = no result shown. In the library only some 2.3% were active in any assay of this set; here they are far more common.

SMILES | TAG inh | Cardio protect | m-calpain inh | aDG glyco act | FAS-TE inh | beta cell repl | FAS-TE inh conf
CC(C)CCSc1nc(N)c(C#N)cc1C#N | / | -3 | -37 | 0 | 65* | 3 | 9
CCCCOCCCNC(=O)C[C@@H]1C[C@@]2(C(=O)OCC)CCC=C2N(Cc2ccco2)C1=O | / | / | / | 0 | -11 | / | /
COc1ccc(/C=C/C(=O)c2cc(F)ccc2OC(=O)c2ccc(OC)c(OC)c2)cc1OC | 17 | 17 | -1 | -1 | 2 | -6 | /
O=C1OCCN1C(=O)[C@H]1[C@H](c2ccc(F)cc2)C(c2cccc(Cl)c2)=NN1c1ccccc1 | -2 | 5 | / | 1 | 59* | / | 11
CCOC1=C2CN(S(=O)(=O)c3ccc(C)cc3)[C@H](c3ccccc3)C[C@H]2n2c(=O)n(-c3ccccc3)c(=O)n2C1 | / | 4 | / | 0 | 70* | / | 14
Cn1c(=O)cc(SCC(=O)NCCC2=CCCCC2)c2cc(Cl)ccc21 | / | 2 | -16 | 0 | 69* | -3 | 30
O=C(CN1CC(c2ccccc2)CC1=O)N/N=C/c1cc(Br)ccc1O (centres undefined) | / | 57* | -204 | 1 | 69* | 0 | 85*
O=C(N/C(=C/C=C/c1ccccc1)C(=O)N1CCCCC1)c1ccc([N+](=O)[O-])cc1 | 14 | 1 | -42 | 0 | 92* | -4 | 94*
O=C(CCNC(=O)c1ccc([N+](=O)[O-])cc1)Nc1cccc(S(=O)(=O)N2CCCCCC2)c1 | 0 | 4 | / | 0 | 34 | -2 | /
COc1ccc([C@H]2C[C@H](O)[C@@H](n3cc(C4CC4)nn3)CN2C(=O)c2cccs2)cc1 | -6 | 10 | / | 0 | -9 | / | /
CCCCN(C(=O)COC(=O)c1sccc1C)c1c(N)n(CCC)c(=O)[nH]c1=O | -9 | -2 | / | 0 | -6 | / | /
O=C(O)c1ccc(Nc2nc(-c3ccc([N+](=O)[O-])cc3)nc3ccccc23)cc1 | / | 3 | / | 0 | 55* | -4 | 7
CC(NC(=O)COC(=O)c1cc(NS(=O)(=O)c2ccc(Cl)c([N+](=O)[O-])c2)ccc1O)C1CC2CCC1C2 (centres undefined) | / | -14 | -34 | 0 | 53* | -5 | 51*
NC(=O)c1ccc(NC(=O)COC(=O)c2cc([N+](=O)[O-])ccc2N2CCOCC2)cc1 | 13 | -1 | / | 0 | 36 | -3 | /
O=C(/C=C/c1ccc(OCCCF)cc1)NCc1ccc(Cl)cc1 | 14 | 0 | 16 | 1 | 9 | -3 | /
COc1ccc(OC)c(C(=O)Cn2cnc3ccccc3c2=O)c1 | / | 3 | / | 0 | 2 | 0 | /
COc1ccc(S(=O)(=O)NC(=O)C2(C)CCN2C(=O)CC2CCCCC2)cc1OC (centres undefined) | 3 | 2 | / | 0 | -8 | / | /
Clc1ccc2c(-c3ccccc3)nc(-c3cccs3)nc2c1 | / | / | / | 0 | 0 | / | /
COc1ccccc1NS(=O)(=O)c1ccc(N/N=C/c2c(C)nn(-c3ccccc3)c2N2CCCC2)c([N+](=O)[O-])c1 | / | 2 | -24 | -1 | 64* | -1 | 17
O=c1ccc(/C=C/c2ccccc2)nn1Cc1ccc(F)cc1 | -13 | -5 | -116 | 0 | 37 | -4 | /
O=c1[nH]nc(CNc2ccc(OC(F)(F)F)cc2)c2ccccc12 | / | 38 | 28 | 4 | 14 | -1 | /
O=C(NNc1c(Cl)cc(Cl)cc1Cl)c1cccc([N+](=O)[O-])c1 | / | -5 | 23 | 1 | 55* | -6 | 58*
COc1ccc([N+](=O)[O-])cc1NC(=O)CSc1ccc2ccccc2c1 | / | -9 | 46 | 5 | 55* | -5 | 44
CN(CCc1ccccc1)C(=O)c1ccc(NC(=O)Cc2cccc(NC(=O)C3CCN(S(=O)(=O)c4cccc([N+](=O)[O-])c4)CC3)c2)cc1 | 23 | -1 | / | 0 | 55* | / | 9
COCCn1c(SCc2cccc([N+](=O)[O-])c2)nc2ccccc2c1=O | / | -6 | / | 0 | 51* | -7 | 12
SMILES | TAG inh | Cardio protect | m-calpain inh | aDG glyco act | FAS-TE inh | beta cell repl | FAS-TE inh conf
CC(=O)Nc1ccc(NC(=O)COc2cccc3c2OC(C)(C)C3)cc1 | -1 | 15 | 0 | 0 | -8 | -3 | /
COc1ccc(N2C(=O)N3[C@H](c4cccc(C)c4)[C@@H]4C(=O)N(Cc5ccccc5)C(=O)[C@@H]4[C@]3(Cc3ccccc3)C2=O)cc1 | / | / | / | / | / | -3 | /
CCCCOc1ccc(-c2c(C#N)c(N)nc(SCC(N)=O)c2C#N)cc1 | 3 | -4 | 2 | 1 | 76* | -4 | 92*
CCOC1=C2[C@@H](CN(S(=O)(=O)c3ccccc3C)[C@H]2c2ccc(Cl)cc2)[C@H]2C(=O)N(c3ccccc3)C(=O)[C@H]2C1 | / | 0 | / | 0 | 83* | / | 16
COc1ccc(COn2nnc3ccc(S(=O)(=O)N4CCOCC4)cc32)cc1F | -7 | -1 | / | 0 | 4 | 9 | /
CCCCCCCCOC(=O)C1=C(C)Nc2nnnn2C1c1cccs1 (centres undefined) | -63 | -29 | 50* | 1 | 62* | -6 | 41
COc1ccc2nc(NC(=O)C3CCCN(S(=O)(=O)c4c(C)noc4C)C3)sc2c1 (centres undefined) | 46 | 7 | -9 | 0 | 8 | 0 | /
CN(C)CCCN(C(=O)c1ccc(S(=O)(=O)N(C)C2CCCCC2)cc1)c1nc2ccc(Br)cc2s1 | 8 | -14 | / | 1 | 20 | -7 | /
COc1ccc2c(c1)OC[C@H]1[C@H]2N2C(=O)c3cc(Br)ccc3NC(=O)[C@@]2(C)[C@H]1c1ccccc1 | 32 | -4 | / | 0 | 86* | -8 | -4
O=C(NCc1cccnc1)c1csc([C@H]2C[C@H](O)[C@@H](CO)O2)n1 | -1 | 6 | / | 0 | -13 | / | /
C/C(=N\NC(=S)NC1CCCCC1)c1ccc(OC(F)F)cc1OC(F)F | -6 | -30 | 54* | 1 | 57* | -7 | 45
Cc1ccc2nc3n(c(=O)c2c1)-c1cc2ccccc2cc1C(=O)NC3Cc1ccccc1 (centres undefined) | 46 | -4 | / | 0 | 91* | / | 2
O=C(NCc1ccccc1)[C@@H]1C[C@H]1[C@@H](NP(=O)(c1ccccc1)c1ccccc1)c1ccccc1 | 25 | 10 | 12 | 0 | 0 | 2 | /
O=C(COC(=O)c1cc([N+](=O)[O-])ccc1N1CCOCC1)NC1CCCCC1 | 3 | -9 | / | 0 | 92* | 3 | 91*
